Source: PubChem (National Center for Advancing Translational Sciences (NCATS))
KDM5B inh: KDM5B demethylase inhibition; Potency, µM (series often up to 57.7 µM), usual class: inhibitors; KDM5B demethylase, FDH-coupled NADH fluorescence (FDH is formaldehyde dehydrogenase); Q9UGL1; 220,000 compounds, 2.6% hits; further: nearly all actives have a fitted effect of over 70% in size
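Measured: NADH fluorescence change, 30 min, RT. System: KDM5BΔAP 200 nM final, H3K4me3 peptide, α-KG, Fe(II), ascorbate, NAD⁺ plus FDH, pH 7.5 HEPES. Compounds: titrated, 10 min pre-incubation with enzyme.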
HEK293 viab: reduces viability of HEK-293 SNCA reporter cells. 150,000 compounds, 0.12% hits. HEK-293-SNCA-luc viability, GF-AFC fluorescence, 24 h. Potency, µM (titrated, usually from 57.1 µM), usual class: cytotoxic. AID 1671193; further: nearly all actives have a fitted effect of over 30% in size
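Cytotoxicity counterscreen: after 24 h compound treatment of genome-edited SNCA-luciferase HEK-293 cells, live-cell protease substrate GF-AFC read by fluorescence after 30 min; activity scaled between DMSO (0%) and medium-only (-100%), curves Hill-fitted.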
IP6K1 inh: blocks human inositol hexakisphosphate kinase 1 | Q92551 | IP6K1 kinase, ADP-Glo luminescence, 2 h; active compounds read low | activity change, % (series mostly up to about 58 µM) | 140,000 compounds, 0.81% hits | AID 1645851; in the data active means activity change below about -25%
Target sequence (Q92551 whole entry, looked up): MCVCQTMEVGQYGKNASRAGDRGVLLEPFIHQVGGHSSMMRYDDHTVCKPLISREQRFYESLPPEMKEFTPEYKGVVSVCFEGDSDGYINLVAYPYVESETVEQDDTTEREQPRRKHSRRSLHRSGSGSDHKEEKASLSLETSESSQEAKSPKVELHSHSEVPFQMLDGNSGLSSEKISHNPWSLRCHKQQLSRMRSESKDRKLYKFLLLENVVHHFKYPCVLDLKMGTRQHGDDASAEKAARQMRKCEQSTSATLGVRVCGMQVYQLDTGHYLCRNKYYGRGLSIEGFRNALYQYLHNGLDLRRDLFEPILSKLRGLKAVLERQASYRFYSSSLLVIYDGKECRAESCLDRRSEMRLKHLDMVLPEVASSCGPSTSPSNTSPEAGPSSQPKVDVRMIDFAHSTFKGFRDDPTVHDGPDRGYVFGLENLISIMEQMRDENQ
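ADP-Glo luminescence measures ADP made by human IP6K1 during a 2 h RT reaction with ATP/IP6 (mix at 1.3 mM/130 uM); top library doses 57.5 and 19.1 uM final.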
SNCA expr inhib: inhibitors of alpha-synuclein (SNCA) gene expression; 140,000 compounds, 0.17% hits; Potency, µM (top dose mostly 57.2 µM), actives largely listed as inhibitors; HEK-293 SNCA-luciferase knock-in, luminescence, 24 h; AID 1671194; further: nearly all actives have a fitted effect of over 45% in size
IP6K1 conf: human IP6K1 inhibition, confirmatory; 1,200 compounds, 13% hits; shares compounds with IP6K1 inh; Potency, µM (highest dose often 49 µM), usual class: inhibitors; AID 1645852; recombinant IP6K1 kinase, ADP-Glo luminescence, 2 h; further: nearly all actives have a fitted effect of over 65% in size
A number is an active result; 0 = inactive; ? = inconclusive; - = no result shown; [ ] = another dose, or the depositor's remark. This is a sample that favours compounds with a hit; in the whole collection about 2.8% have one here. Unless noted, the call rests on the fitted dose curve; in most records, active means well fitted curve in the direction sought with a large enough effect; inconclusive means small, poorly fitted or top-dose-only effect, or another doubt; inactive means no such curve, though single readings can be large; an effect the other way counts as inactive or inconclusive.

SMILES	KDM5B inh	HEK293 viab	IP6K1 inh	SNCA expr inhib	IP6K1 conf
CN1CC2(CCN(C(=O)c3ccccc3-c3nn[nH]n3)CC2)CC1C(=O)O (configuration not stated)	0	0	-38	0	0
O=c1c(S(=O)(=O)c2ccc(Cl)cc2)cn(Cc2ccc(F)cc2)c2ccc(F)cc12	0	0	-38	0	?
NCCC(=O)N1CCC(n2nccc2NC(=O)Nc2cccc(F)c2)CC1	11µM	0	-30	0	0
CC(C)OCCCNc1nc2c(S(=O)(=O)c3ccc(Br)cc3)nnn2c2ccccc12	?	0	0	0	-
CC(C)COc1ccc(C(=O)N(Cc2cccc(F)c2)C2CCS(=O)(=O)C2)cc1 (configuration not stated)	0	0	0	0	-
CCN(CC)c1cc(CCC(=O)N2CCN(c3cccc(OC)c3)CC2)ccn1	?	0	0	?	-
O=C(Cc1c[nH]c(=O)[nH]c1=O)NCc1cccnc1Oc1ccccc1F	0	0	0	0	-
Cc1ccc(NC(=O)c2cc3c(N4CCCC4)nc(C)cn3n2)cc1	?	0	0	0	-
CNC(=O)c1cccc(-c2cnc3[nH]cc(CC(=O)N(C)c4ccccc4)c3c2)c1	0	?	-29	0	?
CC(C)CNC(=O)c1ccnc(-c2nnc3ccc(Nc4ccccc4)nn23)c1	?	0	-28	0	?
COc1ccccc1CNC(=O)c1ccc2c(c1)nc(C)n2-c1cccc(C)c1	0	0	-26	0	0
COc1ccc(OC(=O)c2nc(SCc3ccc(C)cc3)ncc2Cl)cc1	?	0	-28	0	0
O=C(O)CCCC(=O)N1CCc2cc(S(=O)(=O)NCc3ccccc3)ccc21	0	0	0	0	-
CCOC(=O)c1cccc(NC(=O)c2oc3c(c2C)-c2nn(CC)cc2CC3)c1	?	0	-28	0	?
Oc1ccccc1CN1CCNc2cc(Nc3ccccc3)ncc2C1	0	?	0	0	-
O=C(Cn1c(=O)c2ccccc2n(CC(=O)Nc2ccc(Cl)cc2)c1=O)NCCc1ccccc1	?	0	0	0	-
COCCCN=CC1=C(O)CC(c2ccccc2)CC1=O (configuration not stated)	0	-	-	-	-
Cc1ccc(-c2nc(S(=O)(=O)c3ccc(C)cc3)c(N3CCCCC3)o2)cc1	?	0	-29	0	?
COCCNc1nc2c(S(=O)(=O)c3ccccc3)nnn2c2ccccc12	0	0	0	0	-
Cc1cc(CS(=O)(=O)c2ccccc2)cc(OCc2ccc(CN3CCC[C@@H]3CO)cc2)c1	-	0	-41	-	0
COc1ccc(CCNc2nc3c(-c4cccc(C)c4)nnn3c3ccccc23)cc1OC	?	?	-32	0	0
COc1cccc(NC(=O)CSc2ncc(S(=O)(=O)c3ccc(C)c(C)c3)c(=O)[nH]2)c1	0	0	-29	?	?
COc1cccc(CC(=O)N[C@@H]2C[C@H](Cn3cc(-c4cccnc4)nn3)[C@@H](O)[C@H]2O)c1	?	0	0	0	-
Cc1[nH]c(/C=C2\C(=O)Nc3ccc(S(=O)(=O)N(C)c4cccc(Cl)c4)cc32)c(C)c1C(=O)N1CCN(C)CC1	-	0	0	-	-
O=C(NCc1nnc2ccc(-c3ccccc3)nn12)c1cccc(Cl)c1	?	0	0	?	-
SMILES	KDM5B inh	HEK293 viab	IP6K1 inh	SNCA expr inhib	IP6K1 conf
CCN1CCN(CCNC(=O)CCC[C@@H]2[C@H]3CCCN4CCC[C@@H](CN2C(C)=O)[C@@H]34)CC1	0	0	0	0	-
O=C(Nc1cccc(C(F)(F)F)c1)c1nc2c(o1)CCN(CC1CC1)CC2	?	0	0	0	-
Cc1ccc2ncc3c(-c4ccc(F)cc4)nn(-c4cccc(F)c4)c3c2c1	0	0	0	0	-
N#Cc1cc(NC(=O)C(=O)O)c(Cl)c(NC(=O)C(=O)O)c1	-	0	-35	0	0
Cc1nc(C)c(C(=O)N2CCC(Oc3ccc(-c4noc(C5CC5)n4)cc3)C2)s1 (configuration not stated)	0	?	0	0	-
O=C1CC(c2ccccc2)Sc2nc(-c3ccc(F)cc3)nn21 (configuration not stated)	0[11.5 µM]	0	-27	0	0
O=C(O)CC1(O)C(=O)Nc2ccccc21 (configuration not stated)	-	0	-31	-	?
COc1ccc2[nH]c(=O)c(CCC(=O)N3CCN(CC(C)C)CC3)cc2c1	28µM	0	0	0	-
COCCNC(=O)c1nc(-c2cccnc2)c2ccccn12	0	0	0	0	-
C[C@H](NC(=O)C(=O)Nc1ccccc1C(C)(C)C)C(=O)N[C@@H](CC(=O)O)C(=O)COc1c(F)c(F)cc(F)c1F	-	0	-	0	-
Cc1ccc(S(=O)(=O)n2nc(C)c(S(=O)(=O)N3CCCCCC3)c2C)cc1C	?	0	-27	0	0
Cc1noc(C)c1-c1cc2c(cc(-c3ccccc3)n2C)c(-c2ccnn2C)n1	0	0	-45	0	?
O=C(O)c1ccc2c(c1)n(Cc1cccc(F)c1)c(=O)c1ccnn12	28µM	0	0	0	-
CCn1cc(C(=O)N2CCN(c3cccc(Cl)c3)CC2)c(=O)c2cc(S(=O)(=O)N3CCCCC3)ccc21	0[11.5 µM]	0	0	0	-
CCOc1ccc(CN2CCN(Cc3ccc4c(c3)c3ccccc3n4CC)CC2)cc1	?	0	-32	0	0
Cc1ccc(N2CC(NC(=O)c3ccco3)CC2=O)cc1C (configuration not stated)	0	0	-25	0	0
O=C(NCc1cccs1)c1nn(-c2ccccc2)nc1CO	0	0	0	0	-
Cc1ccc(-c2csc3ncnc(Nc4ccc(C(=O)O)cc4)c23)cc1	0	0	-25	0	0
COc1ccc(N2CCN(c3nc(C(=O)NC4CC4)cs3)CC2)cc1	0	0	0	0	-
Cc1c(CN(C)CC2(O)CCCN(Cc3ccc(C(C)C)cc3)C2=O)cnn1C (configuration not stated)	0	0	-37	0	0
Cc1ccc(C)c(N2CCN(S(=O)(=O)c3cn(C)c(C)n3)CC2)c1	0	0	0	0	-
CC1CN(C(=O)CCC(=O)NCc2ccc(F)cc2)c2cc(Cl)ccc2O1 (configuration not stated)	0	0	-25	0	0
N#C/C(=C\c1ccc(O)c(O)c1)C(=O)Nc1ccccc1	-	0	-	0	16µM
COc1cccc(NC(=O)C2(C)CCc3cnc(NCc4ccccc4)nc32)c1 (configuration not stated)	0	0	0	0	-
Cc1ccccc1C(=O)N1C(C(=O)N2CCCC2)COC12CCN(C(=O)Cc1ccccc1)CC2 (configuration not stated)	0	0	0	0	-
SMILES	KDM5B inh	HEK293 viab	IP6K1 inh	SNCA expr inhib	IP6K1 conf
O=C(c1ccc(Cl)cc1)N1CCN(c2ccc([N+](=O)[O-])c3ncccc23)CC1	-	0	-	0	-
CC1CC(C)CN(C(=O)C2CCN(S(=O)(=O)c3cccs3)CC2)C1 (configuration not stated)	0	-	-	-	-
Cn1ncc2c(C(=O)Nc3ccc(F)cc3)cc(-c3cccc(F)c3)nc21	-	-	0	-	-
Cc1ccc2c(C(=O)Nc3ccc(F)cc3)cnn2c1	?	0	0	0	-
CCCS(=O)(=O)N1CCN(Cc2cc(=O)n3nc(-c4ccc(Cl)cc4)sc3n2)CC1	0	-	-	-	-
CC(C)c1nc2c(c(-c3ccc(O)cc3)n1)CN(Cc1ccccn1)CC2	0	0	0	0	-
